Test results: PubChem BioAssay (NCI)
About 83,000 compounds went through this panel and 20% of them were active in at least one assay; those are over-represented in the sample as a whole.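 Cells were grown in 96-well plates and exposed to the test compound at a single concentration for 48 hours; results are reported as percent growth, with values below 10 considered active.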 Unmarked numbers belong to inactive results. Active and inactive are the calls of the source.

Tested on: SNB-19 CNS
Experiment: NCI-60 one-dose screen, 48 h (100 = growth as untreated, 0 = no growth, -100 = all killed)
Details: 10 µM

SMILES	growth
NC1=NC(c2ccccc2Cl)N=C(Nc2nn[nH]n2)N1 (configuration not stated)	99.6%
CC(=O)Nc1ccc(-c2cn(-c3cccc(C(=O)Nc4ccc(Cl)c(C(F)(F)F)c4)c3)nn2)cn1	-35.3% (active)
CC(C)Sc1nc(NC2CC2)c(C#N)c(-c2ccccc2)n1	25.7%
O=C1CCC(N2Cc3cc(CC(=O)Nc4ccc(N5CCCCC5)cc4)ccc3C2=O)C(=O)N1 (configuration not stated)	49.2%
N#Cc1c(Cl)nc(SCc2ccc(F)cc2)nc1-c1ccc(F)cc1	98%
Cc1ccc(C(=O)N/C(=C2/OCCN2C)[P+](c2ccccc2)(c2ccccc2)c2ccccc2)cc1	74.1%
Cc1ccc(C(=O)NNC(=O)CSc2nc3ccccc3c(=O)[nH]2)cc1	92.8%
Cc1ccc2nc(-c3ccc(-c4nnc(SCC(=O)Nc5ccc(Br)cc5)o4)cc3)[nH]c2c1	70.3%
CN1C/C(=C\c2ccc(O)cc2O)c2[o+]c3cc(O)ccc3cc2C1	42.1%
COc1ccc2[nH]cc(/C=N/Nc3ccc(Br)cn3)c2c1	51.2%
CCCS(=O)(=O)c1oc(-c2ccc(F)cc2)nc1S(=O)(=O)c1ccc(F)cc1	82.6%
COC[C@@H](CC(C)C)N=C1NC(=O)/C(=C/c2ccc3ncoc3c2)N1	17.5%
CC(C)C(=O)Nc1ccc(C(=O)NC(=S)Nc2ccc(C(=O)O)cc2)cc1	97.8%
Cc1ccc(C(=O)NCCCNc2nc(Nc3ccc(N4CCN(C)CC4)cc3)nc3ccsc23)cc1	71.6%
CC(=O)Nc1nc(-c2ccc(N3CCN(C)CC3)c(NS(=O)(=O)c3cccc4c(N(C)C)cccc34)c2)cs1	58.8%
S=c1nc(-c2ccccc2)cc(-c2cc3ccccc3nc2Cl)[nH]1	81.2%
O=C(/C=C/Nc1ccc(F)cc1F)c1ccc2c(c1)Nc1ccccc1S2	63.9%
Cc1ccc(-c2nc(Nc3ccccc3C(=O)O)c3ccccc3n2)cc1	8.82% (active)
COc1ccc(C(=O)/C=C/c2cc(C(F)(F)F)cc(C(F)(F)F)c2)cc1S(N)(=O)=O	-100% (active)

SMILES	growth
COc1ccc(-c2cc(C(=O)N=Nc3c(O)[nH]c4ccccc34)c3ccccc3n2)cc1	-38.8% (active)
CS(=O)(=O)Nc1ccc(-c2ccc3c(c2)ncn3-c2ccc(NC(=O)Nc3ccc(Cl)c(C(F)(F)F)c3)cc2)cc1	-89.3% (active)
O=C(Nc1nc2ccc([N+](=O)[O-])cc2s1)Nc1ccccc1I	10.5%
Clc1ccc2c(N/N=C/c3c[nH]c4ccc(Br)cc34)ccnc2c1	-85.6% (active)
N#Cc1ccc(-c2nn(-c3ccc(C(=O)O)cc3)cc2CNc2cc(Cl)cc(Cl)c2)cc1	55.8%
COc1ccc2[nH]c(=O)c(CSc3ccc(Nc4nccc(-c5ccc(Cl)cc5)n4)cc3)cc2c1	71.6%
O=C1c2ccccc2C(=O)c2c1c(C(=O)c1ccc(Cl)cc1)n1c2ccc2c3ccccc3ccc21	96.1%
Cc1ccc(CSc2nc(-c3ccc(F)cc3)c(C#N)c(=O)[nH]2)cc1	109%
CCCCCc1ccc(S(=O)(=O)N(C(C)=O)c2cc(-c3csc(N(C)C(C)=O)n3)ccc2N2CCN(C)CC2)cc1	32.2%
O=C(c1ccc([N+](=O)[O-])c([N+](=O)[O-])c1O)n1[nH]c(=O)c2ccccc2c1=O	72.9%
COC[C@@H](CC(C)C)N=C1NC(=O)/C(=C/c2ccc3ncsc3c2)N1	11.5%
O=C1Nc2cc(Cl)ccc2/C1=C/c1cccc(OCc2ccccc2)c1	0.636% (active)
CN1CCN(c2ccc(C(=O)/C=C/c3cc(C(F)(F)F)ccc3Cl)cc2)CC1	-99.2% (active)
O=C(Cn1nc(-c2ccccc2)ccc1=O)NN1C(=O)c2ccccc2C1=O	89.8%
O=C(Nc1ccncc1)c1ccc(-n2c(=O)[nH]c3ccccc3c2=O)cc1	91.1%
O=C1N/C(=N\c2nccs2)S/C1=C\c1cccs1	30.6%
COc1cc2c3c(n(CCCn4ccnc4)c(=O)c2cc1OC)-c1nc2c(cc1C3=O)OCO2	25.6%
CN(C)c1cccc2c(S(=O)(=O)Nc3cccc(-c4csc(NC(=O)CCCCCN5CCN(c6cc7c(cc6F)C(=O)N(C6CCC(=O)NC6=O)C7=O)CC5)n4)c3)cccc12 (configuration not stated)	92.8%
